Most compounds without a hit are left out; they make up all but 2.6% or so of the library.
PHOSPHO1 block: PubChem AID 1565 | Phosphoethanolamine/phosphocholine phosphatase (Homo sapiens), Q8TCT1 | inhibition, % at 13.3 µM | 290,000 tested, 1.1% active | recombinant PHOSPHO1, absorbance phosphatase assay; in the data active = inhibition above about 60%
PABP FP inh: PABP poly(A) RNA binding inhibitors, primary screen, biochemical, fluorescence polarization, uHTS | Polyadenylate-binding protein 1 (Homo sapiens), P11940 | calls only at 35 µM | 290,000 tested, 1% active | AID 2014, 2009;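 note: calls also rest on retests at 20 µM and on dose response follow-up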
Target sequence (P11940 whole entry, looked up): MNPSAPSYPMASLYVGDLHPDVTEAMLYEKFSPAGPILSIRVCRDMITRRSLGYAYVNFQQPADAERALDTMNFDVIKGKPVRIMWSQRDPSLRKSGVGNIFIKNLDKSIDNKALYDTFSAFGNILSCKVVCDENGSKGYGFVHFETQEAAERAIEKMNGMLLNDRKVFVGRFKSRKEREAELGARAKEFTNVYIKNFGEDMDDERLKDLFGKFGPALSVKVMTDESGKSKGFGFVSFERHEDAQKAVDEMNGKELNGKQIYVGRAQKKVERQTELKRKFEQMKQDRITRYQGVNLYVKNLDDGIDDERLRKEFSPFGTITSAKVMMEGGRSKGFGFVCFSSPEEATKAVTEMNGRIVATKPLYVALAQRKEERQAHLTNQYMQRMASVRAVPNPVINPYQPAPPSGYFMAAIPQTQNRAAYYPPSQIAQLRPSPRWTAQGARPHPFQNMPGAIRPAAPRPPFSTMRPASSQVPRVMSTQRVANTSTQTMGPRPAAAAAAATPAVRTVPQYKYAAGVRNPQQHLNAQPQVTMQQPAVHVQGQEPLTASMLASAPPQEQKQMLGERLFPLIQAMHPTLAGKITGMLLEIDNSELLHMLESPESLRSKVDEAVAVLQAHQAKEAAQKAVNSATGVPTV
eIF4H inh: human eIF4H binding inhibitors, primary screen, translation initiation inhibitor project, biochemical, uHTS, fluorescence polarization. 290,000 tested, 0.94% active. inhibition, % at 35 µM. AID 2012, 2009. eIF4H fluorescence polarization binding assay;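 note: calls also rest on retests at 20 µM and on dose response follow-up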
PABP1 MLLE inh: inhibitors of PABP1 MLLE–PAM2 peptide binding, primary screen, biochemical, fluorescence polarization, FITC-PAM2, GST-MLLE. Polyadenylate-binding protein 1 (Homo sapiens), P11940. 360,000 tested, 0.36% active. inhibition, % at 20 µM; in the data active = inhibition above about 35%, passing the limit was not always enough;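 note: plate controls were DMSO wells with GST-MLLE for no effect and wells lacking GST-MLLE protein for full effect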
A3G deaminase: APOBEC3G DNA deaminase inhibitors, primary screen, biochemical, fluorescence, single-stranded DNA substrate, uHTS. DNA dC->dU-editing enzyme APOBEC-3G (Homo sapiens), Q9HC16. recombinant A3G, ssDNA deamination FAM/TAMRA fluorescence. inhibition, % at 20 µM. 330,000 tested, 0.28% active. AID 493012, 2011;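 active = inhibition of at least 40% at 20 µM, with no more than 30% in the related APOBEC3A deaminase screen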;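 note: plate controls were DMSO wells with A3G for no effect and wells lacking A3G enzyme for full effect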
APOBEC3A inh: APOBEC3A ssDNA deaminase inhibitors, primary screen, selectivity assay for APOBEC3G inhibitor project, biochemical, FAM/TAMRA oligo cleavage fluorescence | inhibition, % at 20 µM | 330,000 tested, 0.41% active | DNA dC->dU-editing enzyme APOBEC-3A (Homo sapiens), P31941 | recombinant A3A, FAM/TAMRA ssDNA deamination fluorescence | AID 493011, 2011;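 active = at least 40% inhibition at 20 µM here, with at most 30% in a related deaminase screen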;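 note: plate controls were A3A with DMSO for no effect and wells lacking A3A enzyme for full effect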
APOBEC3A confirm: APOBEC3A deaminase inhibitors, retest, confirmation, selectivity assay for APOBEC3G inhibitor project, biochemical, single concentration, fluorescence readout; shares compounds with APOBEC3A inh; recombinant A3A, ssDNA deaminase UDG fluorescence assay; inhibition, % at 20 µM; 1,400 tested, 63% active; AID 493151, 2011;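 active = inhibition reaching a set limit, 80% of the first screen's cutoff, at 20 µM in any replicate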;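 note: plate controls were DMSO wells with A3A for no effect and wells lacking A3A enzyme for full effect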
UDG ctr A3A: E. coli UDG inhibitors, confirmation, counter-screen for APOBEC3A inhibitor project, biochemical, single concentration, fluorescence, FAM/TAMRA oligo; 1,000 tested, under 10 active; AID 504714, 2011; shares compounds with APOBEC3A inh; UDG counterscreen, FAM/TAMRA uracil oligo fluorescence; inhibition, % at 20 µM
APOBEC3G confirm: APOBEC3G deaminase inhibitor retest, confirmation, biochemical, fluorescence, single-stranded DNA substrate, single concentration; shares compounds with A3G deaminase; recombinant A3G ssDNA deaminase, UDG/FAM-TAMRA fluorescence; inhibition, % at 20 µM; 890 tested, 72% active;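 active = inhibition reaching a set limit in any replicate at 20 µM, the limit being 80% of the first screen's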
UDG A3G counter: E. coli UDG inhibitors, confirmation, counter-screen for APOBEC3G inhibitor project, biochemical, single concentration, fluorescence, FAM/TAMRA oligo | shares compounds with A3G deaminase | UDG counterscreen | inhibition, % at 20 µM | 710 tested, under 10 active | AID 504715, 2011;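 active = compounds giving 40% or more inhibition at 20 µM in any one of the three replicates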;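 note: plate controls were DMSO wells with UDG and oligo for no effect and DMSO wells lacking both for full effect; inhibitors lower the FAM signal released by uracil excision and alkaline cleavage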
* marks the source's active call; other numbers are inactive results; i = inactive; ? = inconclusive; · = no result given; + = active, no number. Unless noted, the rule behind the calls is not given here.

SMILES | PHOSPHO1 block | PABP FP inh | eIF4H inh | PABP1 MLLE inh | A3G deaminase | APOBEC3A inh | APOBEC3G confirm | UDG A3G counter | others
Cc1cc(-n2ccnc2)n2c(nc3ccccc32)c1C#N | 11 | i | 126 | -20 | 1 | 2 | · | ·
COC(=O)[C@H](CC(C)C)NC(=O)c1cc2c(cn1)[nH]c1ccccc12 | -21 | i | -7 | 21 | 58* | 1 | 63* | ·
COc1ccccc1CNC(=O)c1ccccc1C(=O)NC(CC(C)C)C(=O)NCc1ccccc1OC (stereo not given) | 30 | · | · | -21 | -10 | -5 | · | ·
COc1ccc(C(N)c2csc(Nc3ccc(C(=O)NCCCO)cn3)n2)cc1 (stereo not given) | · | · | · | 0 | · | · | · | ·
CN1CCc2c(sc3c2C(=O)NC(c2ccc(-c4ccc(Cl)cc4)o2)N3)C1 (stereo not given) | 17 | i | ? | -134 | -8 | 0 | · | ·
CC(C)C(=O)NC(c1cccs1)c1cc([N+](=O)[O-])c2cccnc2c1O (stereo not given) | 4 | i | 11 | 11 | 54* | 2 | 13* | -1
Cc1ccsc1/C=N/n1c(-c2ccccn2)n[nH]c1=S | 53 | i | 0 | -17 | 60* | 1 | 63* | 1
O=C(CCC(=O)NNC(=O)c1ccccc1[N+](=O)[O-])NCc1ccccc1 | 24 | i | -6 | 3 | -2 | 1 | · | ·
Cc1ccc(-n2c(N)c(C(=O)N3CCN(C)CC3)sc2=S)cc1 | 38 | i | 11 | 11 | 46* | -1 | 74* | -3
CC(C)Cn1c(-c2ccc(Br)o2)n[nH]c1=S | -5 | i | -4 | 4 | 41* | -4 | 76* | -4
Cc1ccc(-n2c(N)c(C(N)=O)sc2=S)c(C)c1 | 88* | i | 60* | 35 | 45* | 1 | 14 | ·
Cn1cccc1/C=N/n1c(-c2ccco2)n[nH]c1=S | -5 | i | -3 | -39 | 44* | -4 | 80* | -3
C=CCn1c(SCC(=O)Nc2ccc3c(c2)OCCO3)nc2cc(C(=O)O)ccc2c1=O | · | · | · | 7 | 5 | 0 | · | ·
CCN1C(=NCC(C)C)N[C@@H](c2cccc(C(F)(F)F)c2)C(C(=O)OC)=C1C | -86 | · | · | -88 | 10 | 59* | · | · | APOBEC3A confirm=61*
S=c1[nH]c2ccccc2n1Cc1ccccc1 | -65 | i | 2 | -42 | 50* | -2 | 54* | 1
Cc1ccsc1-c1n[nH]c(=S)n1CC(C)C | 7 | i | -9 | -14 | 44* | -3 | 90* | -2
CCOc1ccc(N)c(SSc2cc(OCC)ccc2N)c1 | 67* | i | 2 | 18 | 72* | -3 | 96* | 8
O=C(CNC(c1ccccc1)c1ccccc1)Nc1ccccc1Br | 42 | i | 6 | -2 | 50* | -4 | -6 | 0
COc1ccc(OC)c(CCNC(=O)Cn2sc3nc(C)cc(C)c3c2=O)c1 | 27 | i | 9 | · | 63* | 0 | 78* | ·
C=C(C)C(=O)Nc1cccc(C2=NOC3(C2)C[C@@H](C(N)=O)N(C(=O)c2cc([N+](=O)[O-])cc([N+](=O)[O-])c2C)C3)c1 (stereo not given in full) | 9 | i | 89 | -12 | 44* | 11 | 59* | -4
CC(C)Cn1c(-c2cccc(S(=O)(=O)N3CCOCC3)c2)n[nH]c1=S | · | · | · | -2 | 44* | -1 | 69* | 1
Cc1nnc(NC(=O)c2cccc(S(=O)(=O)N3CCCC3)c2)s1 | 18 | i | -11 | 4 | 0 | 3 | · | ·
CCC(=O)NC(=S)Nc1cc(C(=O)O)ccc1OC | -14 | i | -4 | 6 | 3 | 1 | · | ·
O=C(C1=C[C@H](c2coc3ccccc3c2=O)C[C@H](OCCCCO)O1)N1CCN(Cc2ccccc2)CC1 | 30 | i | 5 | -1 | -10 | 76* | · | · | APOBEC3A confirm=5;UDG ctr A3A=6
COc1ccc(CN2CCN(c3nc4ccccc4s3)CC2)cc1 | 32 | i | -7 | -6 | -10 | -4 | · | ·
SMILES | PHOSPHO1 block | PABP FP inh | eIF4H inh | PABP1 MLLE inh | A3G deaminase | APOBEC3A inh | APOBEC3G confirm | UDG A3G counter | others
CCN(CC)C(=O)CSc1ncnc2c(-c3cccs3)nsc12 | -3 | i | 14 | -33 | 54* | 26 | 45* | -3
CCN(CC)c1ccc(NC(=O)c2cccc(C)c2)cc1S(=O)(=O)Nc1ccccc1OC | 7 | i | 2 | 27 | 49* | 4 | 54* | 3
COc1ccc(N)c2c1C(=O)c1ccccc1C2=O | 3 | i | 12 | 10 | · | · | · | ·
C=CCN=C1N[C@@H](c2ccccc2)C(C(=O)OC)=C(C)N1CC | -69 | · | · | -86 | 23 | 66* | · | · | APOBEC3A confirm=58*;UDG ctr A3A=2
Cc1ccc(Nc2nc3ccccc3s2)c(C)c1 | 21 | i | -2 | 6 | 1 | 9 | · | ·
CCCn1c(SCC(=O)NC(=O)NCc2ccccc2)n[nH]c1=O | · | · | · | -19 | -3 | 0 | · | ·
O=C(Cc1ccccc1)NCc1ccc(-n2cccc2)cc1 | 8 | i | -1 | -3 | 0 | 0 | · | ·
CCCCC[n+]1cccc2c3ccccc3ccc21 | 59 | i | -4 | -140 | 23 | 55* | · | · | APOBEC3A confirm=72*;UDG ctr A3A=-2
C=C(C)C(=O)Nc1cccc(C2=NOC3(C2)C[C@H](C(N)=O)N(C(=O)c2ccccc2)C3)c1 (stereo not given in full) | 35 | + | 91* | -4 | 63* | 10 | 65* | 3
C[C@@H]1CN([C@@H](C)CO)C(=O)c2cc(Br)cnc2O[C@H]1CN(C)C(=O)NC1CCCC1 | · | · | · | 15 | · | · | · | ·
CN(Cc1ccccc1)C1=CC(=[N+]2CCCCC2)CC(C)(C)C1 | -6 | + | -10 | -125 | 20 | 68* | · | · | APOBEC3A confirm=73*;UDG ctr A3A=-2
Cc1ccc(-c2nnc(OCc3nc4ccccc4n3C)c3ccccc23)cc1 | · | · | · | -4 | 2 | -1 | · | ·
Nc1n[nH]c(=S)n1-c1ccc(Cl)cc1 | -67 | i | -6 | -14 | 52* | -2 | 63* | 0
